Data reported in PubChem BioAssay.
Calls of active or inactive are those of the source.

Tests used:
[1] = tested on: Plasmodium falciparum Sir2 (PF13_0152, Sir2A); assay: Plasmodium falciparum Sir2A binding compounds – biochemical, small-molecule microarray, 635 nm fluorescence, primary screen (AID 1098); conditions: fluorescence 635 nm, higher = more signal;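 note: score merges spot fluorescence intensity with its signal-to-noise ratio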
[2] = probe aDKK1 binding to arrayed compounds – biochemical, biotinylated probe, 635/667 nm fluorescence, primary screen (AID 1099); conditions: small-molecule microarray, higher = more signal;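 note: score merges 667nm spot fluorescence with signal to noise across triplicate slides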
[3] = probe aCHRDL2 binding to arrayed compounds – biochemical, biotinylated probe, 635/667 nm fluorescence, primary screen (AID 1100); conditions: small-molecule microarray, higher = more signal
[4] = change in splice reporter luminescence, either direction, cell-based, HEK293, spliceosome inhibition project, primary screen (AID 1101); conditions: HEK293 splicing luciferase reporter, 24 h, higher = more signal, called active from +8 up or from −8 down;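 note: HEK293 cells carrying a splicing-competent luciferase reporter gene; test concentration not given here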
[5] = target: Fibroblast growth factor 10 (Homo sapiens) (UniProt O15520); assay: compounds binding fibroblast growth factor 10 – biochemical, small-molecule microarray, 635 nm fluorescence, primary screen (AID 1102); conditions: FGF10 binding, fluorescence 635 nm, higher = more signal
[6] = tested on: glycogen synthase kinase-3 (GSK3A per assay name; protocol says GSK3B); assay: compounds binding glycogen synthase kinase-3 – biochemical, small-molecule microarray, 635 nm fluorescence, GSK3A, primary screen (AID 1103); conditions: fluorescence 635 nm, higher = more signal; note: the record names both GSK3A and GSK3B
[7] = target: Epidermal growth factor receptor (Homo sapiens) (UniProt P00533); assay: compounds binding epidermal growth factor receptor – biochemical, small-molecule microarray, 635 nm fluorescence, primary screen (AID 1104); conditions: EGFR binding, higher = more signal;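 note: score merges 667 nm emission intensity with spot signal to noise over triplicate slides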
[8] = target: Follistatin-related protein 3 (Homo sapiens) (UniProt O95633); assay: compounds binding follistatin-related protein 3 – biochemical, small-molecule microarray, 635 nm fluorescence, primary screen (AID 1105); conditions: FSTL3 binding, higher = more signal;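 note: score merges emission near 667 nm and signal to noise per printed spot across three slides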
[9] = target: Dickkopf-related protein 1 (Homo sapiens) (UniProt O94907); assay: small molecules binding DKK1 protein – biochemical, small-molecule microarray, 635 nm fluorescence scan, primary screen (AID 1106); conditions: higher = more signal;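 note: score merges emission near 667 nm with signal to noise over three replicate slides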
[10] = tested on: Inhibin beta A chain (activin A); assay: small molecules binding activin A – biochemical, small-molecule microarray, 635 nm fluorescence scan, primary screen (AID 1107); conditions: INHBA, higher = more signal;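 note: mouse activin A protein probed at 4.33 µg/mL on printed slides; score merges bound-protein fluorescence near 667 nm with spot signal-to-noise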
[11] = tested on: Human papillomavirus type 1a protein E7 (residues 44-93); assay: small molecules binding HPV E7 44-93 – biochemical, small-molecule microarray, residues 44-93, 635 nm fluorescence, primary screen (AID 1108); conditions: fluorescence 635 nm, higher = more signal;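 note: E7 fragment applied at 1 µg/mL in TBST for 1 h at 4 C; score combines spot fluorescence with its signal to noise ratio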
[12] = hepatitis C replication reporter changes, two-sided – Huh7 cells, luciferase reporter, HCV replication inhibitor project, primary screen (AID 1109); conditions: Huh7 HCV replicon luciferase reporter, 48 h; higher = more signal;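 note: huh7 hepatoma cells harbouring a luciferase neomycin HCV replicon reporter; luciferase luminescence as measure of HCV replicon replication; test concentration not given here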
[13] = target: Left-right determination factor 2 (Homo sapiens) (UniProt O00292); assay: small molecules binding LEFTY2 protein – biochemical, small-molecule microarray, 635 nm fluorescence scan, primary screen (AID 1110); conditions: higher = more signal
[14] = target: Calmodulin-1 (Homo sapiens) (UniProt P0DP23); assay: small molecules binding calmodulin-1 with EGTA – biochemical, small-molecule microarray, Cy5-labelled CALM1, profiling panel (AID 1111); conditions: Cy5-CALM1 binding fluorescence, higher = more signal;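 note: labelled calmodulin applied in Tris saline Tween buffer holding calcium plus EGTA and DTT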
[15] = target: Calmodulin-1 (Homo sapiens) (UniProt P0DP23); assay: small molecules binding Ca-loaded calmodulin-1 – biochemical, small-molecule microarray, Cy5-labelled CALM1, plus calcium, artefact control for SMM control-protein annotation, profiling panel (AID 1112); conditions: Cy5-CALM1 binding fluorescence, higher = more signal;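 note: score merges spot fluorescence with signal to noise from triplicate slides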
[16] = probe aWnt5a binding to arrayed compounds – biochemical, biotinylated probe, 635/667 nm fluorescence, primary screen (AID 1113); conditions: small-molecule microarray, higher = more signal;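 note: score merges 667 nm fluorescence intensity with signal-to-noise per printed feature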
[17] = probe aShh binding to arrayed compounds – biochemical, biotinylated probe, 635/667 nm fluorescence, primary screen (AID 1114); conditions: small-molecule microarray, higher = more signal;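 note: probe is biotin-labelled aShh protein from a stem cell growth factor screen; measures binding of labelled protein to compounds printed on the slide; score merges feature fluorescence at 667 nm with signal-to-noise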
[18] = probe aNog binding to arrayed compounds – biochemical, biotinylated probe, 635/667 nm fluorescence, primary screen (AID 1115); conditions: small-molecule microarray, higher = more signal;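 note: probe is biotinylated aNog protein used at 0.15 µg/mL for 1 h at 4 C; z-score combines 667 nm fluorescence of each spot with its signal to noise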
[19] = target: Torsin-1A-interacting protein 1 (Homo sapiens) (UniProt Q5JTV8); assay: compound microarray binding of lysate hLAP1 – cell lysate, small-molecule microarray, COS7 lysate, 635/667 nm fluorescence, primary screen (AID 1116); conditions: 635 nm fluorescence, higher = more signal
[20] = target: Alpha-bungarotoxin (Bungarus multicinctus) (UniProt P60615); assay: compounds binding labelled alpha-BTX control protein – biochemical, small-molecule microarray, Alexa647 label, 635/667 nm fluorescence, artefact control for SMM control protein annotation, profiling panel (AID 1117); conditions: alpha-BTX-A647 binding fluorescence, higher = more signal
Chain of Alpha-bungarotoxin (Bungarus multicinctus) (P60615 whole entry, looked up): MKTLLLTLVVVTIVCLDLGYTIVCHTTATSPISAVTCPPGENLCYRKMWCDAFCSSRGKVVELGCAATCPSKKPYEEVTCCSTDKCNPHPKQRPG

Chain of Epidermal growth factor receptor (Homo sapiens) (P00533 whole entry, looked up): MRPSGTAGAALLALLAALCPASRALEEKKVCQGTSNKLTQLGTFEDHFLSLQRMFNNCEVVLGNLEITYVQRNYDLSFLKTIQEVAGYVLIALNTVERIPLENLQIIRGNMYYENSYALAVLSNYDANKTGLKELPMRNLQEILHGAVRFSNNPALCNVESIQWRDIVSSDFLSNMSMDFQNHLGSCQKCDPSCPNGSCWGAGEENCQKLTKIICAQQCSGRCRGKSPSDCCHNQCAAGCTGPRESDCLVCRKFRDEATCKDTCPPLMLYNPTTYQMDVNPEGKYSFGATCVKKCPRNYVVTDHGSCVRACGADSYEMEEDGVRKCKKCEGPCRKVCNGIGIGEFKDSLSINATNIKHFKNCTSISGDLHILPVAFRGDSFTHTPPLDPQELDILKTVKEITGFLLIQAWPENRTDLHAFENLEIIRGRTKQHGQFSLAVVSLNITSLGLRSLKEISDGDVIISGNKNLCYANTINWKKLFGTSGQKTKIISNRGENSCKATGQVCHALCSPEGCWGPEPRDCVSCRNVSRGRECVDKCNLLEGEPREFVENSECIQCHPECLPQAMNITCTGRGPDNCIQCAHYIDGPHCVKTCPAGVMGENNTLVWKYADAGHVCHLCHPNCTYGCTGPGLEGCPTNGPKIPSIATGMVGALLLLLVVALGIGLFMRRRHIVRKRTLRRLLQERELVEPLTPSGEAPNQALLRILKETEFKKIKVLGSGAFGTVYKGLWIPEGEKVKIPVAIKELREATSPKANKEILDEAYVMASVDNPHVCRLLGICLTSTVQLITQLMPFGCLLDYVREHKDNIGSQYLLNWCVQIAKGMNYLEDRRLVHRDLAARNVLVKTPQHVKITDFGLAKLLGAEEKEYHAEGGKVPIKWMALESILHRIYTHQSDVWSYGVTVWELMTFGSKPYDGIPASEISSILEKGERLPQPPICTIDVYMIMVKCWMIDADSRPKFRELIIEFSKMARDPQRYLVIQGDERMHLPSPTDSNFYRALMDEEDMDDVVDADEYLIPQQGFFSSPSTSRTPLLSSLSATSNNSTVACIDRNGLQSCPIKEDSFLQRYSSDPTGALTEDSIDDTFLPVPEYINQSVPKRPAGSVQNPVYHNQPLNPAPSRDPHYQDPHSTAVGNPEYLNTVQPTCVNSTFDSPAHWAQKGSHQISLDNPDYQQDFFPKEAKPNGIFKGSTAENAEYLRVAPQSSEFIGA
Chain of Left-right determination factor 2 (Homo sapiens) (O00292 whole entry, looked up): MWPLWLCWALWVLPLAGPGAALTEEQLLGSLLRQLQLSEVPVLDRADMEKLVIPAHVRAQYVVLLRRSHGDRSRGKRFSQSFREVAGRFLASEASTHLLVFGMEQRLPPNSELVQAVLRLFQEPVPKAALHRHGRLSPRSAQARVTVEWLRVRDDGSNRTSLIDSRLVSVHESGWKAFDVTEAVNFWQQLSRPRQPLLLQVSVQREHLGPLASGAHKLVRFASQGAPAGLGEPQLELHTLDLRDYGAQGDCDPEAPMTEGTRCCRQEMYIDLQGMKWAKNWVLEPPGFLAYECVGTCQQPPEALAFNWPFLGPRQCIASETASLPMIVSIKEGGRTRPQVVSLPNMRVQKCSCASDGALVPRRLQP
Chain of Dickkopf-related protein 1 (Homo sapiens) (O94907 whole entry, looked up): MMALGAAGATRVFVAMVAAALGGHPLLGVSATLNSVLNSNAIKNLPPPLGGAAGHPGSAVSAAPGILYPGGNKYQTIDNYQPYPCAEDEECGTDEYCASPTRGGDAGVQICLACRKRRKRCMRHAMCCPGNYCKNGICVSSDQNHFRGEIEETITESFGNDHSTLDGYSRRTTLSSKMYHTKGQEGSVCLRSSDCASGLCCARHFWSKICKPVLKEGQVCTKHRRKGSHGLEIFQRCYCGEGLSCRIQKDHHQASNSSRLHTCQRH
Chain of Follistatin-related protein 3 (Homo sapiens) (O95633 whole entry, looked up): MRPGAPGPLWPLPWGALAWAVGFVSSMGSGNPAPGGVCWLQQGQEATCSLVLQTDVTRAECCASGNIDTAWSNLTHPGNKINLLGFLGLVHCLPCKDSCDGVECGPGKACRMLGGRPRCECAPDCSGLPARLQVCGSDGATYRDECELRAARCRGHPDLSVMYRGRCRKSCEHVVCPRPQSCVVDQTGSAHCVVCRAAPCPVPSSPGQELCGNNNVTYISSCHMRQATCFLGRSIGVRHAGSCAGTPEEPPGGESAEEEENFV
Chain of Torsin-1A-interacting protein 1 (Homo sapiens) (Q5JTV8 whole entry, looked up): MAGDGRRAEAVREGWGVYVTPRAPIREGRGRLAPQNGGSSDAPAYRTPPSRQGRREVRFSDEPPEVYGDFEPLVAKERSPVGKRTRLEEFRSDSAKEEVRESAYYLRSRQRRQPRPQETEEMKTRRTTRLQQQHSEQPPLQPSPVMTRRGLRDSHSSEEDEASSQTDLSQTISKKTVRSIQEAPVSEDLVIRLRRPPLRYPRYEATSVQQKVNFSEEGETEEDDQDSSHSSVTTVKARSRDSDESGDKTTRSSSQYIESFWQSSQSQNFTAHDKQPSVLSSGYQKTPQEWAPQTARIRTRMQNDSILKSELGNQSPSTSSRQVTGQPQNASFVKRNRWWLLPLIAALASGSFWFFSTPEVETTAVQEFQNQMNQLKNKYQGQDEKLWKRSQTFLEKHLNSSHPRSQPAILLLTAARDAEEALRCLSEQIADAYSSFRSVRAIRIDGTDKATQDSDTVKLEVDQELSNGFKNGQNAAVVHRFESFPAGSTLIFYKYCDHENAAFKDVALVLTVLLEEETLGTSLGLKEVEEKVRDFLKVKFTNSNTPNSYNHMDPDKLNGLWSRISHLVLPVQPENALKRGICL
Chain of Fibroblast growth factor 10 (Homo sapiens) (O15520 whole entry, looked up): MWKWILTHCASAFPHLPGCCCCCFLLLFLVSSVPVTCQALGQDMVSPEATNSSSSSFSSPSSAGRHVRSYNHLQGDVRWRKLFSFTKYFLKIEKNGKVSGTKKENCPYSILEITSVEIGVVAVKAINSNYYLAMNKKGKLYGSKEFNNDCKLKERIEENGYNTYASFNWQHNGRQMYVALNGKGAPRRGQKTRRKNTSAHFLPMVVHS

Compound | composite z-score [1] | composite z-score [2] | composite z-score [3] | z-score [4] | composite z-score [5] | composite z-score [6] | composite z-score [7] | composite z-score [8] | composite z-score [9] | composite z-score [10] | composite z-score [11] | z-score [12] | composite z-score [13] | composite z-score [14] | composite z-score [15] | composite z-score [16] | composite z-score [17] | composite z-score [18] | composite z-score [19] | composite z-score [20]
O=C1NC(=O)C2C1C=CC(C(O)C=Cc1ccc([N+](=O)[O-])cc1)N2Nc1ccccn1 (stereo not given) | 1.1 | 0.141 | 0.239 | 1.5 (inactive) | 0.267 | -0.0039 | 1.07 | 0.479 | 0.697 | 1.32 | -0.581 | 0.807 | 0.909 | -0.438 | -0.544 | -0.14 | 0.265 | -0.142 | 1.45 | 0.224
CCC(=O)[C@]12O[C@@]3([C@@H]4C(=O)OCC[C@@H]41)N(CC)C(C)=C(C(=O)OC)[C@@H](c1ccccc1)N3C2=O | -0.155 | -0.41 | -0.87 | -1.9 (inactive) | 0.162 | 0.0495 | 0.0064 | 0.599 | 0.817 | 1.7 | -0.933 | -0.206 | 0.594 | -0.42 | -0.382 | -0.147 | 0.227 | -0.131 | -0.303 | 0.175
NC(=O)NCC#Cc1ccc2c(c1)[C@]1(C(=O)N2)[C@H](C(N)=O)[C@H]2C(=O)O[C@H](c3ccccc3)[C@H](c3ccccc3)N2[C@@H]1c1ccccc1OCCO | 0.628 | 0.371 | 0.482 | -0.328 (inactive) | 1.06 | 0.343 | 0.269 | 1.02 | 0.576 | 1.02 | 1.04 | -0.771 | 0.375 | 0.425 | 0.356 | -0.124 | -0.0793 | 0.657 | 0.808 | 0.45
CC(C)[Si]1(C(C)C)O[C@@H](c2ccccc2)c2cc(C3CC3)nc(-c3ccc(Oc4ccccc4)cc3)c21 | -1.25 | -0.105 | -0.037 | -0.961 (inactive) | -0.318 | -0.343 | -0.0891 | -0.489 | -0.159 | 0.513 | -0.266 | -0.176 | -0.436 | -0.395 | 0.89 | -0.0758 | -0.214 | -0.158 | 0.0613 | -0.789
Cc1ccc(S[C@]2(C(=O)NC(C)C)CC(=O)N(C3Cc4ccccc4C3)[C@@H]2c2ccc(CO)cc2)cc1 | 1.24 | -0.786 | 0.556 | -1.15 (inactive) | -0.258 | -0.106 | -0.544 | -0.0429 | -1.2 | -0.215 | 0.951 | -2.01 | -0.873 | -0.329 | -0.603 | -0.098 | -0.421 | -0.315 | 1.52 | 1.12
O=C1O[C@@H](c2ccccc2)[C@@H](c2ccccc2)N2[C@@H](c3ccccc3OCCO)[C@]3(C(=O)Nc4ccc(C#CC5=CCCCC5)cc43)[C@@H](C(=O)O)[C@H]12 | 1.17 | 0.702 | 0.51 | -2.47 (inactive) | 0.289 | 1.04 | 0.309 | 0.87 | 0.471 | 1.09 | 0.799 | -2.28 | 0.0802 | 1.7 | 0.957 | -0.0539 | 0.13 | 0.0014 | 0.612 | 1.77
CCCCO[C@H]1C[C@H]2C(Br)=C[C@@]1(CO)C(=O)[C@]21CO1 | -0.145 | -0.482 | -1.04 | -1.53 (inactive) | 0.136 | -0.243 | 0.156 | 0.184 | 0.308 | 0.363 | -0.122 | -1.46 | 0.456 | -0.795 | -1.33 | -0.146 | -0.123 | -0.278 | -0.242 | -0.755
C=CC[C@]1(C(=O)O)N=C(c2ccc(OCCCO)cc2)O[C@H]1c1ccccc1 | 1.43 | 0.518 | 0.838 | -0.893 (inactive) | -0.0023 | -0.517 | -1.13 | -1.02 | -0.968 | 0.654 | -0.726 | -0.138 | -0.764 | 1.21 | 0.994 | -0.124 | 0.216 | 0.448 | 0.498 | 0.378
COCCCNC(=O)[C@@H]1c2ccccc2C(=O)N(CC23CC4CC(CC(C4)C2)C3)[C@H]1c1ccc(CO)cc1 | 0.0881 | 0.884 | 0.97 | -1.1 (inactive) | 0.37 | 0.623 | 0.215 | 0.296 | 0.427 | 0.911 | 0.666 | -1.57 | -0.191 | 0.879 | 0.803 | -0.0405 | 0.778 | 0.0051 | 0.926 | 0.253
CN(C)CCCC[C@@H]1NC(=O)[C@@H]2C[C@H](C(=O)NCCCCCNC(=O)CS)[C@H](c3ccc(O)cc3)N2C1=O | 1.19 | 0.0418 | -0.109 | -0.812 (inactive) | 1.11 | 0.667 | 0.0635 | 1.18 | 1.81 | 0.687 | 0.664 | 0.873 | 1.17 | 0.0884 | 1.25 | -0.124 | 0.199 | 0.498 | 0.761 | 1.65
CO[C@H]1COC(=O)[C@H](C)NC(=O)CC=C[C@@H](C)[C@H](NS(=O)(=O)c2ccc(C)cc2)COC(=O)CC=C[C@@H]1C | 0.997 | -0.667 | -1.28 | -0.489 (inactive) | 0.27 | -0.0078 | 0.778 | 0.956 | 0.979 | 1.47 | -0.9 | -0.05 | 0.285 | -1.11 | -1.46 | -0.137 | -0.0709 | -0.12 | 0.368 | -0.555
